Reference: PubChem BioAssay (NCATS)
“And” between values parts separate entries of the source, which are not always exact repeats. Equal values may be shown once. Records with an inconclusive call do not appear. Entries that show only a call come without a potency. The source made the active and inactive calls. Unless noted, calls follow the shape of the dose curve; as a rule, active = well fitted curve in the direction sought with a large enough effect; inconclusive = small, poorly fitted or top-dose-only effect, or another doubt; inactive = no such curve, though single readings can be large; an effect the other way counts as inactive or inconclusive.

Legend:
[1] = Cell Viability - LYMP2-001 (AID 921); also: series mostly up to about 92 µM; nearly all actives have a fitted effect of over 70% in size
Summary of the method: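 qHTS, 1536-well; lymphoblastoid cells, 24 hr compound, 37 C; ATP by CellTiter-Glo, 30 min RT; luminescence; Hill-fit AC50.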

[2] = MultiTox-Fluor Cytotoxicity Assay - LYMP1-002 - Dead Cells (AID 960); also: nearly all actives have a fitted effect of over 60% in size
Summary of the method: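 Cells were plated, rested 5 hr, then treated with compound dilution series for 16 hr at 37 C. After adding substrate reagent and 60 min at room temperature, dead-cell protease fluorescence gave concentration-response curves fitted by the Hill equation.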

[3] = Cell Viability - LYMP2-009 (AID 968); also: series mostly up to about 92 µM; nearly all actives have a fitted effect of over 55% in size
[4] = Cell Viability - LYMP2-021 (AID 974);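 also: compound exposure lasts 24 hours at 37 °C; nearly all actives have a fitted effect of over 55% in size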
Summary of the method: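 Loss of cellular ATP, measured with a luciferase-based CellTiter-Glo readout, serves as the toxicity signal in human lymphoblastoid cells treated for 24 hours at 37 C. Potency is reported as AC50 from a standard Hill model.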

[5] = Cell Viability - LYMP2-010 (AID 981); also: nearly all actives have a fitted effect of over 55% in size
Summary of the method: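 Steps: seed 2500 LYMP2-010 cells per well; incubate 5 hr at 37 C; add compound; incubate 24 hr at 37 C; add CellTiter-Glo, wait 30 min at room temperature; read luminescence. Concentration-response fitted to Hill equation for AC50.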

[6] = Cell Viability - LYMP2-012 (AID 982);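 also: cellular ATP by luciferase luminescence where a drop means cytotoxicity; cells exposed to compound for one day before reading; nearly all actives have a fitted effect of over 55% in size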
[7] = Cell Viability - LYMP2-016 (AID 984); also: nearly all actives have a fitted effect of over 55% in size
Summary of the method: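 Acute toxicity in a Coriell human lymphoblastoid line is scored as loss of intracellular ATP over 24 h of treatment in complete medium. CellTiter-Glo signal is fitted across concentrations with the Hill equation to give AC50.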

[8] = Cell Viability - LYMP2-024 (AID 988); also: nearly all actives have a fitted effect of over 60% in size
Summary of the method: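 qHTS cytotoxicity, human lymphoblastoid line, complete medium; 24 h cpd treatment, 37 C; CellTiter-Glo ATP luminescence readout; tetraoctylammonium bromide positive control; AC50 via Hill fit.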

[9] = target: Estrogen receptor (Homo sapiens) (UniProt P03372); test: qHTS assay for small molecule antagonists of estrogen receptor alpha signaling (AID 588513; active = well fitted curve in the direction sought with a large enough effect in the signal ratio, with a control signal flat, not every such curve was filed as active; the % refers to the signal ratio)
Estrogen receptor (Homo sapiens), sequence (P03372 whole entry, looked up): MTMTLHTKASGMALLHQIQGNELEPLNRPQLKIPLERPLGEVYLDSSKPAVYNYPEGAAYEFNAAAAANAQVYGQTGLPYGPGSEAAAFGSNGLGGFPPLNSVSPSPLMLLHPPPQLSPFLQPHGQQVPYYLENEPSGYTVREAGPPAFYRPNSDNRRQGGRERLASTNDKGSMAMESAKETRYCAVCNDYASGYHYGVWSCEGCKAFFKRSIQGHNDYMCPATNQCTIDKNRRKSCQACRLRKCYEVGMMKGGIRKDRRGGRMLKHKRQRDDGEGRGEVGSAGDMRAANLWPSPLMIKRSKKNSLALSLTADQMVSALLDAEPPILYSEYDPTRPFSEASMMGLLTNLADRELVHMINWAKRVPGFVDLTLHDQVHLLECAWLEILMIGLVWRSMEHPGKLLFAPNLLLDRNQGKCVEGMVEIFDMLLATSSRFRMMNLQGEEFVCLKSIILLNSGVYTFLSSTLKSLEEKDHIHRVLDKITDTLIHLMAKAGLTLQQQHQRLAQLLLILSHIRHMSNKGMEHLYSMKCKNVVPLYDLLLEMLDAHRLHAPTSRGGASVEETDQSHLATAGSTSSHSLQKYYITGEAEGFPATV
Summary of the method: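 Cells were plated at 5000/well and incubated 4 h at 37 C. Compounds were added as 1:2 dilution series, duplicates. 17-beta-estradiol (0.5nM final) was added for 18 h before CCF4 detection.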

[10] = target: Estrogen receptor (Homo sapiens) (UniProt P03372); test: qHTS assay for small molecule agonists of estrogen receptor alpha signaling (AID 588514; calls by dose curve; also: nearly all actives have a fitted effect of over 70% in size)
Summary of the method: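 Efficacy is expressed against 20 nM 17-beta-estradiol (100%) and DMSO basal (0%); EC50 from Hill equation. Assay: beta-lactamase reporter in ER-alpha-UAS-bla HEK 293 cells, 18 h compound incubation, CCF4 detection.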

[11] = target: Peroxisome proliferator-activated receptor delta (Homo sapiens) (UniProt Q03181); test: qHTS assay for small molecule agonists of peroxisome proliferator-activated receptor delta signaling (AID 588534; calls by dose curve)
Peroxisome proliferator-activated receptor delta (Homo sapiens), sequence (Q03181 whole entry, looked up): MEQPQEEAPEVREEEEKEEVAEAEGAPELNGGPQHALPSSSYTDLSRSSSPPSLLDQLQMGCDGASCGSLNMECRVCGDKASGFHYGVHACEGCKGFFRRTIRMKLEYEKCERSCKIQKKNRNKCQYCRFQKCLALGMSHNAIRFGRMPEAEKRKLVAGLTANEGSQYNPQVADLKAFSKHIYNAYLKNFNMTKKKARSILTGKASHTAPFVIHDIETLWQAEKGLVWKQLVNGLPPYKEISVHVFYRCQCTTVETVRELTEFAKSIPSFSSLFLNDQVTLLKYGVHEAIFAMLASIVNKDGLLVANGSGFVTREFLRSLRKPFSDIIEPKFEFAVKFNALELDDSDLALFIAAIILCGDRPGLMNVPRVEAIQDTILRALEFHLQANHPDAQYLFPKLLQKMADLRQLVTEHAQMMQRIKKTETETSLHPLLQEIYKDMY
Summary of the method: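 Agonist-mode qHTS; reporter cells, 5 hrs 37 C pre-incubation; compound titration, 18 hrs 37 C; CCF4 dye, 2 hrs RT; fluorescence read. EC50/efficacy via Hill fit.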

[12] = target: Peroxisome proliferator-activated receptor gamma (Homo sapiens) (UniProt P37231); test: qHTS assay for small molecule agonists of peroxisome proliferator-activated receptor gamma signaling (AID 588536; active = well fitted curve in the direction sought with a large enough effect in the signal ratio, with a control signal flat, not every such curve was filed as active; the % refers to the signal ratio)
Peroxisome proliferator-activated receptor gamma (Homo sapiens), sequence (P37231 whole entry, looked up): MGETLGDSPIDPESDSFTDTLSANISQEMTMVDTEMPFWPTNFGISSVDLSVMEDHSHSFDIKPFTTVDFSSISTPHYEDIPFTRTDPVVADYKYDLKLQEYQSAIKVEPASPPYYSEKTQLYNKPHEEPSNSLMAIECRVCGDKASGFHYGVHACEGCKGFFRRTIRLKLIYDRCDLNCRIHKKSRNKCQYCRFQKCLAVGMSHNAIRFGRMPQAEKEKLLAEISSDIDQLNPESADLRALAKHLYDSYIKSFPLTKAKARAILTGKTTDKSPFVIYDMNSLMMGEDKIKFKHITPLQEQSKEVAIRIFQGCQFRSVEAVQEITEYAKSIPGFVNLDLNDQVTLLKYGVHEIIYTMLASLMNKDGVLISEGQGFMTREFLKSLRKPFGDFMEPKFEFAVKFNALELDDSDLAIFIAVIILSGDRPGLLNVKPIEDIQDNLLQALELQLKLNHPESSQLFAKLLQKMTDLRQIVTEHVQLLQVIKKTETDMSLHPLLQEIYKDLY
Summary of the method: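 Cells were plated and held 6–6.5 h at 37 C, then compounds were added as a titration series. After a further 16 h, CCF4 dye was loaded for 2 h at room temperature and emission at 460/530 nm recorded.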

[13] = target: Retinoic acid receptor RXR-alpha (Homo sapiens) (UniProt P19793); test: qHTS assay for small molecule agonists of retinoid X receptor alpha signaling (AID 588544; calls by dose curve)
Retinoic acid receptor RXR-alpha (Homo sapiens), sequence (P19793 whole entry, looked up): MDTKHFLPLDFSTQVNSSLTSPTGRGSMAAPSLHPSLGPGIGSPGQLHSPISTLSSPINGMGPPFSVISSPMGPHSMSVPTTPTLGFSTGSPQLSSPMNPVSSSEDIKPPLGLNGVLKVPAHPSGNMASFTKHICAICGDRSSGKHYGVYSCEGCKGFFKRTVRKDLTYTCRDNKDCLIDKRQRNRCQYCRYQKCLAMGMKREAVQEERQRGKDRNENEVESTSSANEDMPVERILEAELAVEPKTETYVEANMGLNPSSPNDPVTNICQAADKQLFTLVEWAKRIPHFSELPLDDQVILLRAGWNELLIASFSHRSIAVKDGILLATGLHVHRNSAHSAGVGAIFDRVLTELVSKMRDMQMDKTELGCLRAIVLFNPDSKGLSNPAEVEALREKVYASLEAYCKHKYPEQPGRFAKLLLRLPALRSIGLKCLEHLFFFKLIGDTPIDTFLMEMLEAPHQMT

[14] = target: Thyroid hormone receptor beta (Homo sapiens) (UniProt P10828); test: qHTS assay for small molecule agonists of thyroid hormone receptor beta signaling (AID 588545; calls by dose curve)
Thyroid hormone receptor beta (Homo sapiens), sequence (P10828 whole entry, looked up): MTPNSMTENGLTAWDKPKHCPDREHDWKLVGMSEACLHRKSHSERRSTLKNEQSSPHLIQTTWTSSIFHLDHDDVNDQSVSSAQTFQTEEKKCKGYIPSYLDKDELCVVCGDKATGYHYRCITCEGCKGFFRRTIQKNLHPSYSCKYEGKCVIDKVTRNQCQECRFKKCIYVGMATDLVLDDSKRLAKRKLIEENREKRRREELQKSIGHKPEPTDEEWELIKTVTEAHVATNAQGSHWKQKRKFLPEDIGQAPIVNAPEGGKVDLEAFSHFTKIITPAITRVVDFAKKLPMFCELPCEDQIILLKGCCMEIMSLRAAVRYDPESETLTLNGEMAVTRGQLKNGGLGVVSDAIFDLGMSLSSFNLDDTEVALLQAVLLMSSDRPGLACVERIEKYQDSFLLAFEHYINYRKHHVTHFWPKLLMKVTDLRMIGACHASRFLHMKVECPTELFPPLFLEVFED
Summary of the method: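 Cells (2500/well) were seeded, incubated 4 hrs at 37 C, dosed with a compound series, incubated 18 hrs, loaded with CCF4 dye for 2 hrs at RT, then read for fluorescence. Data were scaled between DMSO (0%) and 10 nM T3 (100%).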

[15] = qHTS assay for small molecule antagonists of retinoid X receptor alpha signaling (AID 588546); details: HEK293T RXRa-UAS-bla, beta-lactamase ratio, antagonist mode; measured here: W530 green channel, cytotoxicity proxy;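 also: cells stimulated with 9-cis-retinoic acid as agonist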
Summary of the method: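 Beta-lactamase reporter inhibition, read as CCF4 fluorescence ratio (ex 405, em 460/530 nm) after 2 h at RT. HEK293T UAS-bla cells, 2500/well, were stimulated with 9-cis-RA at 500 or 100 nM final alongside test compound for 18 h at 37 C.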

[16] = target: Thyroid hormone receptor beta (Homo sapiens) (UniProt P10828); test: qHTS assay for small molecule antagonists of thyroid hormone receptor beta signaling (AID 588547; active = well fitted inhibition curve with a large enough effect in the signal ratio, with a control signal flat, not every such curve was filed as active; the % refers to the signal ratio;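 also: cells stimulated with 0.4 nM T3 agonist during compound exposure; series mostly up to about 77 µM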); details: TR-UAS-bla HEK293, beta-lactamase ratio, antagonist mode, 18 h
Summary of the method: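 TR-UAS-bla GripTite HEK293 cells in 2% charcoal/dextran FBS medium were preincubated 4 h at 37 C, given compound (0.59 nM to 92 uM) plus 0.4 nM T3 (final) for 18 h, then CCF4 for 2 h at RT; Hill fit gave IC50.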

[17] = target: Tumor necrosis factor (Homo sapiens) (UniProt P01375); test: qHTS assay to identify small molecules that stimulate Tumor Necrosis Factor-alpha (TNF-alpha) secretion (AID 651757; active = well fitted curve in the direction sought with a large enough effect in the signal ratio; the % refers to the signal ratio)
Tumor necrosis factor (Homo sapiens), sequence (P01375 whole entry, looked up): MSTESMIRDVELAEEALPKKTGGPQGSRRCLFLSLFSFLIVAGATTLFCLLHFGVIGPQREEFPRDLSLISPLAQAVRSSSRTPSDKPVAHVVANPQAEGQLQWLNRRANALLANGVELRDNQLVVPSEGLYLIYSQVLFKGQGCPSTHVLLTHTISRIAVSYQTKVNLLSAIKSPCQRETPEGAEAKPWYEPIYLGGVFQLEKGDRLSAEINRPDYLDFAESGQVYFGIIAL
Summary of the method: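 Human monocytic THP-1 cells are plated, treated with compound and held at 37 C for 17 hrs. Labeled anti-TNF-alpha antibody mixture is then added; after 3 hr at room temperature, TR-FRET signal reports secreted TNF-alpha.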

[18] = qHTS assay for environmental chemicals that activate the Aryl hydrocarbon Receptor (AhR) signaling pathway (AID 651777); details: 1A2-DRE human hepatoma cells, luciferase, 24 h; activation: stronger effect = higher value; also: nearly all actives have a fitted effect of over 15% in size
Summary of the method: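 Human hepatoma 1A2-DRE cells stably carrying a DRE/CYP1A2 promoter–luciferase reporter, 1,200 cells/well, exposed to compound 24 hr at 37 C. Luciferase read by One-Glo luminescence after 30 min at room temperature; increased signal marks AhR activation.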

[19] = target: Nuclear receptor ROR-gamma (Homo sapiens) (UniProt P51449); test: qHTS assay for small molecule antagonists of the retinoid-related orphan receptor gamma (ROR-gamma) signaling pathway (AID 651802);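 also: CHO cells with doxycycline-induced ROR-gamma expression; series mostly up to about 92 µM; nearly all actives have a fitted effect of over 60% in size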
Nuclear receptor ROR-gamma (Homo sapiens), sequence (P51449 whole entry, looked up): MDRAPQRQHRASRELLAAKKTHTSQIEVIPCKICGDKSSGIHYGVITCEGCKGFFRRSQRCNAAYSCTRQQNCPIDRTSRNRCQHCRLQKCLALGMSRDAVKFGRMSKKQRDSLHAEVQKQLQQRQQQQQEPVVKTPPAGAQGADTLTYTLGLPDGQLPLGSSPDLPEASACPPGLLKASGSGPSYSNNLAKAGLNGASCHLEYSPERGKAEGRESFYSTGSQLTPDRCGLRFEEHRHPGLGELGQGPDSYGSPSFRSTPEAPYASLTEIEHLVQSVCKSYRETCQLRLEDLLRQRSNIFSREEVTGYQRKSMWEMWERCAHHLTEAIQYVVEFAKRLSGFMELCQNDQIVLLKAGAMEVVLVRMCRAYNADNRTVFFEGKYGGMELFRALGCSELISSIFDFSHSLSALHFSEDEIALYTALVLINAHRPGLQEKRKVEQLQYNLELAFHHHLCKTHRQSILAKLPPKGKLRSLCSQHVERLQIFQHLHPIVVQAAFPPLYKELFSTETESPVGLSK
Summary of the method: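 Steps: cells dispensed; compound or DMSO transferred by pin tool; doxycycline added to induce the ROR response element-driven luciferase; plates held 16hr at 37C; ONE-Glo added and luminescence measured.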

[20] = qHTS assay for small molecule antagonists of the retinoid-related orphan receptor gamma (ROR-gamma) signaling pathway - cell viability counter screen (AID 720652; active = well fitted curve in the direction sought with a large enough effect in the repeat runs; an effect the other way counts as inactive or inconclusive;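 also: CHO reporter cells with doxycycline-induced ROR-gamma expression; series mostly up to about 92 µM; compound exposure lasted 16 hr before ATP read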)
Summary of the method: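 Steps: seed CHO cells bearing TET-inducible ROR and ROR response element-luciferase; rest 5 hr at 37 C; add compound, then doxycycline; incubate 16 hr; add CellTiter-Glo and read luminescence as ATP-based viability.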

Row | SMILES | Potency [1] | Potency [2] | Potency [3] | Potency [4] | Potency [5] | Potency [6] | Potency [7] | Potency [8] | Potency [9] | Potency [10] | outcome [11] | outcome [12] | Potency [13] | outcome [14] | max response [15] | activity change % (negative = inhibition) [16] | outcome [17] | activation [18] | Potency [19] | Potency [20]
1 | C1CCC2CCCCC2C1 (centres undefined) | inactive | inactive | inactive | inactive | inactive | inactive | inactive | inactive | inactive | inactive | inactive | inactive | inactive | inactive | -2.39% | 10.1% (inactive) | inactive | -0.339% (inactive) | inactive | inactive
2 | OCC(Br)CBr (centres undefined) | inactive | inactive | inactive | inactive | inactive | inactive | inactive | inactive | inactive | inactive | inactive | inactive | inactive |  | -6.01% | 1.09% (inactive) | inactive | -1.14% (inactive) | inactive | inactive
3 | C=C(C)C(=O)OCC1CO1 (centres undefined) | inactive | inactive | inactive | inactive | inactive | inactive | inactive | inactive | inactive | inactive | inactive | inactive | inactive | inactive | -2.75% | 6.72% (inactive) | inactive | 0.578% (inactive) | inactive | inactive
4 | CCC[CH2][Sn]([Cl])([Cl])[Cl] | inactive | inactive | inactive | inactive | inactive | inactive | inactive | inactive | inactive | inactive | inactive | inactive | inactive | inactive | -9.08% and -6.63% | 9.88% (inactive) | inactive | 0.348% (inactive) and 0.965% (inactive) | inactive | inactive
5 | Cc1ccc(O)c(C)c1 | inactive | inactive | inactive | inactive |  | inactive | inactive | inactive | inactive | inactive | inactive | inactive | inactive | inactive | -12.5% and -7.89% and -6.08% | 2.23% (inactive) and -13.2% (inactive) and -16.1% (inactive) | inactive | -0.285% (inactive) and -2.95% (inactive) and -1.2% (inactive) | inactive | inactive
6 | N#CCCCl | inactive | inactive | inactive | inactive | inactive | inactive | inactive | inactive |  |  |  |  | inactive | inactive | 2.8% and 0.773% | -2.7% (inactive) and 7.92% (inactive) | inactive |  | inactive | inactive
7 | COc1ccc(N)cc1 | inactive | inactive | inactive | inactive | inactive | inactive | inactive | inactive |  |  | inactive | inactive | inactive | inactive | 0.204% and 7.89% | 8.16% (inactive) and -11.7% (inactive) | inactive | 1.03% (inactive) and 6.89% (inactive) | inactive | inactive
8 | C=CCc1ccc(OC)c(OC)c1 |  |  |  |  |  |  |  |  |  |  | inactive |  |  |  |  |  |  |  |  | 
9 | ClC(Cl)=C(Cl)C(Cl)=C(Cl)Cl |  | inactive |  |  |  |  |  |  | inactive | inactive | inactive | inactive | inactive | inactive | -3.71% and -13.6% | -2.4% (inactive) | inactive | -0.54% (inactive) and -2.12% (inactive) | inactive | inactive
10 | O=[N+]([O-])c1cccc2ccccc12 | inactive | inactive | inactive | inactive | inactive | inactive | inactive | inactive | inactive | inactive | inactive | inactive | inactive | inactive | -1.12% and -4.23% | 7.72% (inactive) and 4.17% (inactive) | inactive | 0.626% (inactive) and 5.73% (inactive) | inactive | 
11 | COc1ccc(C=O)cc1OC | inactive | inactive | inactive | inactive | inactive | inactive | inactive | inactive | inactive | inactive |  | inactive | inactive | inactive | -5.56% and -4.77% | 2.18% (inactive) and 12.7% (inactive) |  | 0.671% (inactive) and 1.28% (inactive) | inactive | inactive
12 | CCOP(=S)(OCC)SCSC(C)(C)C | inactive | inactive | inactive | inactive | inactive | inactive | inactive | inactive | inactive | inactive | inactive | inactive | inactive | inactive | -10.4% and -6.52% | -5% (inactive) and -15.6% (inactive) | inactive | 0.254% (inactive) and 2.38% (inactive) |  | inactive
13 | ClC(Cl)(Cl)c1ccccc1 | inactive | inactive | inactive | inactive | inactive | inactive | inactive | inactive | inactive | inactive | inactive |  | inactive | inactive | -5.33% and -1.27% | -2.31% (inactive) and -2.68% (inactive) | inactive | -0.334% (inactive) and -0.126% (inactive) | inactive | inactive
14 | Clc1nc(Cl)nc(Nc2ccccc2Cl)n1 | inactive | inactive | inactive | inactive | inactive | inactive | inactive | inactive | inactive | inactive | inactive | inactive | inactive | inactive | 1.32% | 11.4% (inactive) | inactive | 3.35% (inactive) and 3.56% (inactive) | inactive | inactive
15 | CCCCOCCOP(=O)(OCCOCCCC)OCCOCCCC | inactive | inactive | inactive | inactive | inactive | inactive | inactive | inactive | inactive | inactive | inactive | inactive | inactive | inactive | 2.76% and -5.2% | -2.2% (inactive) and -9.56% (inactive) |  |  |  | inactive
16 | ClC(Cl)=C(Cl)Cl | inactive | inactive | inactive | inactive | inactive | inactive | inactive | inactive |  |  |  | inactive | inactive | inactive | -6.82% and -0.572% | -10.3% (inactive) and -3.55% (inactive) | inactive | -0.882% (inactive) and 0.706% (inactive) | inactive | inactive
17 | CC(=O)[O-].CC(=O)[O-].O.O.O.[Pb+2] | inactive | inactive | inactive | inactive | inactive | inactive | inactive | inactive |  |  |  |  | inactive | inactive | -8.42% and -6.15% | -0.227% (inactive) | inactive | 1.24% (inactive) and 0.452% (inactive) |  | inactive
